Reference: PubChem BioAssay (NCATS)
Records with an inconclusive call do not appear. A number with no mark means an inactive call. The call rests on the fitted dose curve; in most records, active means well fitted inhibition curve with a large enough effect; inconclusive means small, poorly fitted or top-dose-only effect; inactive means flat fitted curve, though single readings scatter.

What follows are molecules tested against Luciferin 4-monooxygenase (Photinus pyralis) (UniProt P08659) (assay: Biochemical firefly luciferase enzyme assay for NPC (AID 624030;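 further: purified P. pyralis luciferase at 10 nM with luciferin and ATP substrate; 0% = DMSO and -100% = full luciferase inhibition by PTC124 control; nearly all actives have a fitted effect of over 70% in size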)). Settings: purified P. pyralis luciferase, luminescence, 5 min; series mostly up to 58.6 µM; activity change, negative = inhibition: at the top concentration.
Luciferin 4-monooxygenase (Photinus pyralis), sequence (P08659 whole entry, looked up): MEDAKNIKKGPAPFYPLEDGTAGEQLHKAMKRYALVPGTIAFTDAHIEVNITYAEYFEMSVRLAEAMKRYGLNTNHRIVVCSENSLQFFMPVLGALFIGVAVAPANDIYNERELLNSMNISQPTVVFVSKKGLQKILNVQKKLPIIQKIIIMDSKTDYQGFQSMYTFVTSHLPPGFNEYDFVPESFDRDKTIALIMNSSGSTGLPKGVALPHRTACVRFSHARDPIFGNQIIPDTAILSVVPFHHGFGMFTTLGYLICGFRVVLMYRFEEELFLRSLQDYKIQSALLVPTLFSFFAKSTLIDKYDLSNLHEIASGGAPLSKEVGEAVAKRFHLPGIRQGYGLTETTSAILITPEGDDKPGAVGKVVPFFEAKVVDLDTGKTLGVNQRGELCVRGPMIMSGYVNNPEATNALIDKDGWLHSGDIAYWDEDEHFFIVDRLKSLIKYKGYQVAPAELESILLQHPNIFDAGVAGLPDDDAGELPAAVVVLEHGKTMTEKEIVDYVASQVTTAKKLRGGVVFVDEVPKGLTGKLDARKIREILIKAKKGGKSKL
In short: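 Purified P. pyralis luciferase at 10 nM in 50 mM Tris Acetate (final), luminescence read within 5 minutes of enzyme addition to compounds. Activity normalised to PTC124 versus DMSO; concentration-response curves classed by r2, magnitude and activity.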

| SMILES | activity change, negative = inhibition |
| --- | --- |
| CC(=O)N(O)CCCCCNC(=O)CCC(=O)N(O)CCCCCNC(=O)CCC(=O)N(O)CCCCCN | 4.98% [at 24.9 µM] |
| C#C[C@]1(OC(C)=O)CC[C@H]2[C@@H]3CCC4=C[C@@H](OC(C)=O)CC[C@@H]4[C@H]3CC[C@@]21C | 1.46% |
| CCOC(=O)c1cccc(N)c1 | -19.7% |
| CN1C(CCl)Nc2cc(Cl)c(S(N)(=O)=O)cc2S1(=O)=O (centres undefined) | 1.32% |
| CC[N+](CC)(CCNC(=O)C(=O)NCC[N+](CC)(CC)Cc1ccccc1Cl)Cc1ccccc1Cl | 5.8% |
| CCCCC(CC)CN=C(N)NC(N)=NCCCCCCN=C(N)NC(N)=NCC(CC)CCCC (centres undefined) | 1.19% |
| CN1CCN(C(c2ccccc2)c2ccccc2)CC1 | 6.72% [at 24.9 µM] |
| CC(=O)c1ccc2c(c1)N(CCCN1CCC(CCO)CC1)c1ccccc1S2 | 0.915% [at 24.9 µM] |
| NCCC(O)(P(=O)(O)O)P(=O)(O)O | -3.14% |
| CCCCN1CCCC1C(=O)Nc1c(C)cc(C)cc1C (centres undefined) | 5.19% |
| CCOC(=O)/C=C(C)/C=C/C=C(C)/C=C/c1c(C)cc(OC)c(C)c1C | 1.42% |
| COc1c2occc2c(OC)c2c(=O)cc(C)oc12 | 0.197% [at 24.9 µM] |
| CCC(C(=O)OCCN(CC)CC)c1ccccc1 (centres undefined) | -10.5% |
| COc1ccc(CN2CCN(C(c3ccc(F)cc3)c3ccc(F)cc3)CC2)c(OC)c1OC | 8.16% |
| Cc1c(C)n(CCN(C)C)c2ccc(C(=O)OCCN(C)C)cc12 | 14.5% |
| OCc1ccccc1O | -0.286% |
| Cc1c(F)c(N2CCNC(C)C2)cc2c1c(=O)c(C(=O)O)cn2C1CC1 (centres undefined) | -0.49% |
| Cc1cc(O)c(C(C)C)cc1Cl | -0.795% |
| CCn1cc(C(=O)O)c(=O)c2cnc(N3CCCC3)nc21 | 5.18% [at 24.9 µM] |
| NC(CO)(CO)CO | 26.6% |

| SMILES | activity change, negative = inhibition |
| --- | --- |
| CN=C(NC#N)NCCSCc1csc(N=C(N)N)n1 | 0.237% |
| CCCCOc1cc(C(=O)NCCN(CC)CC)c2ccccc2n1 | 4.53% [at 24.9 µM] |
| O=C(O)CNC(=O)c1ccccc1 | -2.36% |
| Cc1cccn2c(=O)c(-c3nnn[nH]3)cnc12 | -7.01% |
| Nc1ccc(C(=O)Nc2ccccc2N)cc1 | -13.4% |
| Cc1c(C(N)=O)cc([N+](=O)[O-])cc1[N+](=O)[O-] | 3.91% |
| COc1cc(-c2ccc(=O)[nH]n2)ccc1OC(F)F | -1.48% |
| CCCCOc1ccc(C(=O)CCN2CCCCC2)cc1 | -2.76% [at 24.9 µM] |
| CCCCCCCCCCCCCCNCCO | -4.71% |
| COC(=O)[C@@H]1CC2=CC(=O)CC[C@]2(C)[C@@]23O[C@@H]2C[C@@]2(C)[C@@H](CC[C@@]24CCC(=O)O4)[C@H]13 | -1.41% |
| c1ccc(CNCCNCc2ccccc2)cc1 | 10.7% |
| CCOc1ccc(NC(=O)CC(C)O)cc1 (centres undefined) | -3.13% |
| OC(CCN1CCCCC1)(c1ccccc1)c1ccccc1 | 6.22% |
| NCCc1ccn[nH]1 | 1.98% [at 24.9 µM] |
| CCN(CC)CCNC(=O)COc1ccc(Cl)cc1 | 4.89% |
| O=C(CCN1CCC(c2ccccc2)C1)c1ccc2c(c1)OCCO2 (centres undefined) | -9.06% |
| Cc1c(N(C)CS(=O)(=O)O)c(=O)n(-c2ccccc2)n1C | 0.696% [at 24.9 µM] |
| O=C(COc1ccc(Cl)cc1)N1CCN(Cc2ccc3c(c2)OCO3)CC1 | 0.218% |
| CCN1CCN(c2cc3c(cc2F)c(=O)c(C(=O)O)cn3C2CC2)CC1 | 1.05% |
